From ChEMBL document CHEMBL1961873, “Compounds: GSK PKIS; Assays: Nanosyn kinase panel” (2012) come the findings set out here.

Assay [1] addresses T1, Serine/threonine-protein kinase D2 (Homo sapiens) (UniProt Q9BZL6).
T1 sequence (whole entry): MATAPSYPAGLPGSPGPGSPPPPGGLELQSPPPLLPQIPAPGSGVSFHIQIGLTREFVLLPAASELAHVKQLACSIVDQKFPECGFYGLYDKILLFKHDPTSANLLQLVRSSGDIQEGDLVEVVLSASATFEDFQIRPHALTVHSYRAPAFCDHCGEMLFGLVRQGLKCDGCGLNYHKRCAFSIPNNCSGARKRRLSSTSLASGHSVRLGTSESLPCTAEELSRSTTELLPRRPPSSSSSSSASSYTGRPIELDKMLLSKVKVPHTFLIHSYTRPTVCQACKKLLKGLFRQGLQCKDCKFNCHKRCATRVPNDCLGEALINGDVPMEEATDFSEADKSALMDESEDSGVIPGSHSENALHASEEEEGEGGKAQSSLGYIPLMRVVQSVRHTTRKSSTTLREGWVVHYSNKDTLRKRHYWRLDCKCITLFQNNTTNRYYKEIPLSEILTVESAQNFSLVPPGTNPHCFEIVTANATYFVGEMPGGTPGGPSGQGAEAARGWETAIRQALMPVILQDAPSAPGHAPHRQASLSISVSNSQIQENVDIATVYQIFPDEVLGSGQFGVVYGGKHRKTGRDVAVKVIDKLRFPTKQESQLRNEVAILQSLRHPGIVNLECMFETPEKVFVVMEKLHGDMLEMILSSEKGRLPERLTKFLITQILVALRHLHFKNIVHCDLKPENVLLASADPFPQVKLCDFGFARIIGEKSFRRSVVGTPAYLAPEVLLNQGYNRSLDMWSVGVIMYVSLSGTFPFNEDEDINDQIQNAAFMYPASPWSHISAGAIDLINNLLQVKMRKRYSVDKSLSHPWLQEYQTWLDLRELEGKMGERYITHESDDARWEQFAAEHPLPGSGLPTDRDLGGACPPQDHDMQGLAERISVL
The conditions noted are these: at 1 µM.

In assay [2] the target is T2, Serine/threonine-protein kinase D3 (Homo sapiens) (UniProt O94806).
T2 sequence (whole entry): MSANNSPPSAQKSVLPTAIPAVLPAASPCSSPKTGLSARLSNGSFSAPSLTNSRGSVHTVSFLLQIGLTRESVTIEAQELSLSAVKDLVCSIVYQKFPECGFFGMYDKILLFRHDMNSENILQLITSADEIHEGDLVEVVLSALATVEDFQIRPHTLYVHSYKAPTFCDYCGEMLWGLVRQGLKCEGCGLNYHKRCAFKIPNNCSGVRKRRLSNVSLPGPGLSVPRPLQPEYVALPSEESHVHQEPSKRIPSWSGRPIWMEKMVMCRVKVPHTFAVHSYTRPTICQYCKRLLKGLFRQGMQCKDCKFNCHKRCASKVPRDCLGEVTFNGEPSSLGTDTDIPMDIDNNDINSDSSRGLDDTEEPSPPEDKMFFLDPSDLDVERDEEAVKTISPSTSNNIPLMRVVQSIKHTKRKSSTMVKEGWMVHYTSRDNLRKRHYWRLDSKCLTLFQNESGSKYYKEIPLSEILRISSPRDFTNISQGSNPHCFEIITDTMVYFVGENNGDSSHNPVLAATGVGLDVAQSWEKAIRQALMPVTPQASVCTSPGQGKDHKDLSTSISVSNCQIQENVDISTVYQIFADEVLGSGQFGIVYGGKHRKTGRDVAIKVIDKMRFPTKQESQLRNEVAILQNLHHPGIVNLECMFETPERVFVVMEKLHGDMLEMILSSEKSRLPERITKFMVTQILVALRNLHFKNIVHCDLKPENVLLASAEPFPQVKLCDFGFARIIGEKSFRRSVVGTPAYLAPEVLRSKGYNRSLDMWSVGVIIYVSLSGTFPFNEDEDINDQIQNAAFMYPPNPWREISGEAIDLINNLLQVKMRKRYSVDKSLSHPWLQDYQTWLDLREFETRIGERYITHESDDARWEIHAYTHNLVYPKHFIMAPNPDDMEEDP
As to conditions: at 0.1 µM.

For assay [3], the target named is T2, Serine/threonine-protein kinase D3 (Homo sapiens). As to conditions: at 1 µM.
Assay [4] addresses T3, cGMP-dependent protein kinase 1 (Homo sapiens) (UniProt Q13976).
T3 sequence (whole entry): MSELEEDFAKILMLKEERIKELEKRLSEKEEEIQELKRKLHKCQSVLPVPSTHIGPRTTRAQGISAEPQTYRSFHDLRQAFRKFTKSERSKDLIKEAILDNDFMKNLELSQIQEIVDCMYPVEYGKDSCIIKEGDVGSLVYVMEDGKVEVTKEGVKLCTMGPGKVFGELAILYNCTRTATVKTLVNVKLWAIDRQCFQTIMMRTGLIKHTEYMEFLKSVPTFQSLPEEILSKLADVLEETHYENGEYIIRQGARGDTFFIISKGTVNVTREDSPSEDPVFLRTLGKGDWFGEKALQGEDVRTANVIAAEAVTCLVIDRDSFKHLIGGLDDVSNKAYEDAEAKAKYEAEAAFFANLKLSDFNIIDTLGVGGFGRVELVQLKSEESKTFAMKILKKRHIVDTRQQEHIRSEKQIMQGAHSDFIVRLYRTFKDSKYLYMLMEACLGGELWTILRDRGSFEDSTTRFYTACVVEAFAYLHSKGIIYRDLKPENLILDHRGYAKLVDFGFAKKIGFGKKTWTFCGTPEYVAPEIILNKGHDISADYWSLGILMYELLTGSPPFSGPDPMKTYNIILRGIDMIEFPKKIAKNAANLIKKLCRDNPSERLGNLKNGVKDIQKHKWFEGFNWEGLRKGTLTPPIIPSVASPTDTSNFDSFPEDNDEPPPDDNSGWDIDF
The conditions noted are these: at 0.1 µM.

The target of assay [5] is T3, cGMP-dependent protein kinase 1 (Homo sapiens). The conditions noted are these: at 1 µM.
The target of assay [6] is T4, cGMP-dependent protein kinase 2 (Homo sapiens) (UniProt Q13237).
T4 sequence (whole entry): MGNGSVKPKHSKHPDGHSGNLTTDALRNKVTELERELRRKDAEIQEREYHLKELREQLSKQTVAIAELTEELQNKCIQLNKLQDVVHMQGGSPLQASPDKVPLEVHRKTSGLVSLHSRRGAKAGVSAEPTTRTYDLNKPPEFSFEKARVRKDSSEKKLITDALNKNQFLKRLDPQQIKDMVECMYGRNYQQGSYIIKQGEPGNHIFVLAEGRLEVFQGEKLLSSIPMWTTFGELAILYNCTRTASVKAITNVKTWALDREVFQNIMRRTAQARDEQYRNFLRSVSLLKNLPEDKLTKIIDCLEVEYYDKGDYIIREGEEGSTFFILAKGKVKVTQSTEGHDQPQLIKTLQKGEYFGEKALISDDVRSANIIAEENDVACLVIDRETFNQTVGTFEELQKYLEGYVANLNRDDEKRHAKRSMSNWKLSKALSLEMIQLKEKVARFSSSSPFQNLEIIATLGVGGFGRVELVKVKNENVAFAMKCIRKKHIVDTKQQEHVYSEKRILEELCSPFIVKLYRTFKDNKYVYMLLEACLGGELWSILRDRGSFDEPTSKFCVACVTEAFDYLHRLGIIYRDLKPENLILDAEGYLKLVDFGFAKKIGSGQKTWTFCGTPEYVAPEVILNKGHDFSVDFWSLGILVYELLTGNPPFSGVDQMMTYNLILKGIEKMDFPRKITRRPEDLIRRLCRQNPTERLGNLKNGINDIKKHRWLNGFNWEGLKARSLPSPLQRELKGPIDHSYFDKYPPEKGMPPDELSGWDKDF
The conditions noted are these: at 0.1 µM.

Assay [7] deals with T4, cGMP-dependent protein kinase 2 (Homo sapiens). The conditions noted are these: at 1 µM.
Assay [8] addresses T5, cAMP-dependent protein kinase catalytic subunit PRKX (Homo sapiens) (UniProt P51817).
T5 sequence (whole entry): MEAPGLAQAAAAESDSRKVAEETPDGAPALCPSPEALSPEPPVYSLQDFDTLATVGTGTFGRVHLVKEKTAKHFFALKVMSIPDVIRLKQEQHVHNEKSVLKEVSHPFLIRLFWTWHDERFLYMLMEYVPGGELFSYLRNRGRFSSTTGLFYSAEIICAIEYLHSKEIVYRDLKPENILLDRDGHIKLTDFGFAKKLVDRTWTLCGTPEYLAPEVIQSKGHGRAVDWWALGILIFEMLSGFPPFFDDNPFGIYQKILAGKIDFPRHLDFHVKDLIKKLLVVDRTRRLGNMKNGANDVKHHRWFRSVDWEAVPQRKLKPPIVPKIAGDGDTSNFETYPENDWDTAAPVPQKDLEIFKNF
As to conditions: at 0.1 µM.

Assay [9] deals with T5, cAMP-dependent protein kinase catalytic subunit PRKX (Homo sapiens). As to conditions: at 1 µM.
Assay [10] concerns the target Rho-associated protein kinase 1 (Homo sapiens) (UniProt Q13464). As to conditions: at 0.1 µM.
Assay [11] has the same target. The conditions noted are these: at 1 µM.
Assay [12] concerns the target Rho-associated protein kinase 2 (Homo sapiens) (UniProt O75116). As to conditions: at 0.1 µM.
Assay [13] has the same target. The conditions noted are these: at 1 µM.
Assay [14] addresses Ribosomal protein S6 kinase alpha-1 (Homo sapiens) (UniProt Q15418). The conditions noted are these: at 0.1 µM.
The target is the same in assay [15]. As to conditions: at 1 µM.
The target in assay [16] is Ribosomal protein S6 kinase alpha-3 (Homo sapiens) (UniProt P51812). As to conditions: at 0.1 µM.
Chain of Ribosomal protein S6 kinase alpha-3 (Homo sapiens) (P51812 whole entry): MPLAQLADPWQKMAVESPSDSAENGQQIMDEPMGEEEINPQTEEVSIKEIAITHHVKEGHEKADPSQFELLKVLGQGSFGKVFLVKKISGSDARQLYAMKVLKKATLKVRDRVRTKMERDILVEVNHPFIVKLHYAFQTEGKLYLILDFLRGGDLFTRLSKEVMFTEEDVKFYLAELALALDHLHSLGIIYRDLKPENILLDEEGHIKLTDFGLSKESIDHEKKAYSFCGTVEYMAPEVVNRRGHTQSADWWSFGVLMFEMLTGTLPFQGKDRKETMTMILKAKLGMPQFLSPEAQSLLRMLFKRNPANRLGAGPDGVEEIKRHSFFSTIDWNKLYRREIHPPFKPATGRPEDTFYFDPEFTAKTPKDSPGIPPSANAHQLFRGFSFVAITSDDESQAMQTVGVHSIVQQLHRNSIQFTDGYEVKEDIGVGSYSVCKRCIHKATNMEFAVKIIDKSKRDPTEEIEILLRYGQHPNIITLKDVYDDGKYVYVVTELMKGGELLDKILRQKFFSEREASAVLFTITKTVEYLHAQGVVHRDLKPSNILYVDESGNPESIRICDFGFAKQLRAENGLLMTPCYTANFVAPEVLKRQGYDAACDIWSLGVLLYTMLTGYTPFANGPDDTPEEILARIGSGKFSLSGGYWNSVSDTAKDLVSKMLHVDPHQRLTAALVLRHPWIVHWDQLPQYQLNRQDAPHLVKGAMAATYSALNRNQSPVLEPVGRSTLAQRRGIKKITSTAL
Assay [17] has the same target. The conditions noted are these: at 1 µM.
Assay [18] concerns the target Ribosomal protein S6 kinase alpha-2 (Homo sapiens) (UniProt Q15349). As to conditions: at 0.1 µM.
Assay [19] shares this target. As to conditions: at 1 µM.
For assay [20], the target named is Ribosomal protein S6 kinase alpha-6 (Homo sapiens) (UniProt Q9UK32). The conditions noted are these: at 0.1 µM.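 Further: reported value is the mean inhibition of RSK4, from the GSK PKIS kinase inhibitor screen.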
Chain of Ribosomal protein S6 kinase alpha-6 (Homo sapiens) (Q9UK32 whole entry): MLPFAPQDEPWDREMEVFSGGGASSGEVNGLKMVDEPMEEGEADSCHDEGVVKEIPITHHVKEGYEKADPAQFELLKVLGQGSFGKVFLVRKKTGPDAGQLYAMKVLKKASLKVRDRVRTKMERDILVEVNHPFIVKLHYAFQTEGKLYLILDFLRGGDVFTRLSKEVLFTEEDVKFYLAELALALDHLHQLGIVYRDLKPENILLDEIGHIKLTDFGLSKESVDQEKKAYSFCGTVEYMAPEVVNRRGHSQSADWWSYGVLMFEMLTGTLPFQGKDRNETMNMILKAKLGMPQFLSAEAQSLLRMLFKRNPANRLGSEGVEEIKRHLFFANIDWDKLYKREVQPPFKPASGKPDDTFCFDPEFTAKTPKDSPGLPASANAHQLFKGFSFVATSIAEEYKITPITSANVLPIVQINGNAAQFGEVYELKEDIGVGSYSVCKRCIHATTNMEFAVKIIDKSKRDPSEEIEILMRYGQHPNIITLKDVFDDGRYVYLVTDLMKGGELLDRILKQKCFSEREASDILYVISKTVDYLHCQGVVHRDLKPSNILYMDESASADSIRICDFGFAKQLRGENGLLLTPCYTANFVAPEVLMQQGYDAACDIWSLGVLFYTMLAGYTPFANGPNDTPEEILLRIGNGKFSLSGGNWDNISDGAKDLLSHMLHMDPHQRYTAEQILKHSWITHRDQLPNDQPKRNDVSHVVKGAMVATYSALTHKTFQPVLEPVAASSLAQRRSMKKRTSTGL

Structures are written as SMILES.

Chain of Rho-associated protein kinase 1 (Homo sapiens) (Q13464 2-1354 limits assumed): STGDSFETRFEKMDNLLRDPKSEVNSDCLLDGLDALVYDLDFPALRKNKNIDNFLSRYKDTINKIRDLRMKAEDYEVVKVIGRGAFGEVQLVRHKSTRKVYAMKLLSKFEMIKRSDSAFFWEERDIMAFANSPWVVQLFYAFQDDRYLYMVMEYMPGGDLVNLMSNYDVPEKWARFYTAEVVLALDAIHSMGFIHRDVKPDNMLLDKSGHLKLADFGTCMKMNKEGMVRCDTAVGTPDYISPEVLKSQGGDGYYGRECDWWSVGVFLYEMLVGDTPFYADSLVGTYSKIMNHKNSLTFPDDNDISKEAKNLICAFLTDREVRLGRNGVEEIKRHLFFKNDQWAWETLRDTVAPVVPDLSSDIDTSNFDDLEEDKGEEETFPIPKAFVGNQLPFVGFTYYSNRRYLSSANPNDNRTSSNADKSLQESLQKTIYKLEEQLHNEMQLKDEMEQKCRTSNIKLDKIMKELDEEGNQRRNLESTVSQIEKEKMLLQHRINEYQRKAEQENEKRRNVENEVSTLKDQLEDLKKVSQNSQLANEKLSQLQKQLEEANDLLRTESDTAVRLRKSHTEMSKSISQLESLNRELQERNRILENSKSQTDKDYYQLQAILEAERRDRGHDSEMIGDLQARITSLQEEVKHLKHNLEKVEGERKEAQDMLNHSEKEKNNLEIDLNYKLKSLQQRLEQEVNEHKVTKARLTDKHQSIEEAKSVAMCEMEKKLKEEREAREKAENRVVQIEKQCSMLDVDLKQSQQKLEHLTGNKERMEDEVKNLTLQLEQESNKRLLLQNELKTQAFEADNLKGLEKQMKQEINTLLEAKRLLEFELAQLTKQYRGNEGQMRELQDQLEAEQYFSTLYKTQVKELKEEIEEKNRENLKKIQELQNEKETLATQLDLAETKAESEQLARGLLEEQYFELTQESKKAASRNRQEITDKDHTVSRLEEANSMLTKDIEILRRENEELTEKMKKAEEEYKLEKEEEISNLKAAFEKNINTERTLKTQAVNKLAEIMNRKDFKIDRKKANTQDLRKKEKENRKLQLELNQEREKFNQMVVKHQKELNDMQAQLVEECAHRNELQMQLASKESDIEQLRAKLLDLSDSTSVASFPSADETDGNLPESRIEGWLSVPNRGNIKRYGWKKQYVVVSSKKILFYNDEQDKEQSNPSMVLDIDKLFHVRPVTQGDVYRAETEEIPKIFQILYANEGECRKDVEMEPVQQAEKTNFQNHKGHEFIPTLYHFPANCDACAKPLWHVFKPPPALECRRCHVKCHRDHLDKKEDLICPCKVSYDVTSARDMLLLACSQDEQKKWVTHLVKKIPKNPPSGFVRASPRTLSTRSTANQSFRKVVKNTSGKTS
Chain of Ribosomal protein S6 kinase alpha-2 (Homo sapiens) (Q15349 whole entry): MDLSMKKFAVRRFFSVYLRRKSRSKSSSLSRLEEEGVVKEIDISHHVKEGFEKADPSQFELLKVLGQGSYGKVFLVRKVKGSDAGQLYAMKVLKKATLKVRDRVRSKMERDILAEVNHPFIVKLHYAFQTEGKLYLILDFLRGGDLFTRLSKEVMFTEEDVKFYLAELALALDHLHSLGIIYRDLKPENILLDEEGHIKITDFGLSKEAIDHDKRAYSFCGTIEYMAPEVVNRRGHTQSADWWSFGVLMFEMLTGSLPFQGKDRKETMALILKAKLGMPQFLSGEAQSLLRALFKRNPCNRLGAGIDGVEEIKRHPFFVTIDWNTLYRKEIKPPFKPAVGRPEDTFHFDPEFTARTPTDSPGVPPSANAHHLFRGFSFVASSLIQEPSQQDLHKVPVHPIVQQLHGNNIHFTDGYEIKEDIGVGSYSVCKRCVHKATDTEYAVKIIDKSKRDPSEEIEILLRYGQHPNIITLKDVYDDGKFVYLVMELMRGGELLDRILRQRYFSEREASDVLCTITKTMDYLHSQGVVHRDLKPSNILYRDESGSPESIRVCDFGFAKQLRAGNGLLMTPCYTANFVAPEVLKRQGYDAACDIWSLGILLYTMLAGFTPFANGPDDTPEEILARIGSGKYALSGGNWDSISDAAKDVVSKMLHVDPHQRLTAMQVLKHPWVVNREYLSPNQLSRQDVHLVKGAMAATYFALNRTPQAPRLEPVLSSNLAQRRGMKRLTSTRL
Chain of Rho-associated protein kinase 2 (Homo sapiens) (O75116 whole entry, looked up): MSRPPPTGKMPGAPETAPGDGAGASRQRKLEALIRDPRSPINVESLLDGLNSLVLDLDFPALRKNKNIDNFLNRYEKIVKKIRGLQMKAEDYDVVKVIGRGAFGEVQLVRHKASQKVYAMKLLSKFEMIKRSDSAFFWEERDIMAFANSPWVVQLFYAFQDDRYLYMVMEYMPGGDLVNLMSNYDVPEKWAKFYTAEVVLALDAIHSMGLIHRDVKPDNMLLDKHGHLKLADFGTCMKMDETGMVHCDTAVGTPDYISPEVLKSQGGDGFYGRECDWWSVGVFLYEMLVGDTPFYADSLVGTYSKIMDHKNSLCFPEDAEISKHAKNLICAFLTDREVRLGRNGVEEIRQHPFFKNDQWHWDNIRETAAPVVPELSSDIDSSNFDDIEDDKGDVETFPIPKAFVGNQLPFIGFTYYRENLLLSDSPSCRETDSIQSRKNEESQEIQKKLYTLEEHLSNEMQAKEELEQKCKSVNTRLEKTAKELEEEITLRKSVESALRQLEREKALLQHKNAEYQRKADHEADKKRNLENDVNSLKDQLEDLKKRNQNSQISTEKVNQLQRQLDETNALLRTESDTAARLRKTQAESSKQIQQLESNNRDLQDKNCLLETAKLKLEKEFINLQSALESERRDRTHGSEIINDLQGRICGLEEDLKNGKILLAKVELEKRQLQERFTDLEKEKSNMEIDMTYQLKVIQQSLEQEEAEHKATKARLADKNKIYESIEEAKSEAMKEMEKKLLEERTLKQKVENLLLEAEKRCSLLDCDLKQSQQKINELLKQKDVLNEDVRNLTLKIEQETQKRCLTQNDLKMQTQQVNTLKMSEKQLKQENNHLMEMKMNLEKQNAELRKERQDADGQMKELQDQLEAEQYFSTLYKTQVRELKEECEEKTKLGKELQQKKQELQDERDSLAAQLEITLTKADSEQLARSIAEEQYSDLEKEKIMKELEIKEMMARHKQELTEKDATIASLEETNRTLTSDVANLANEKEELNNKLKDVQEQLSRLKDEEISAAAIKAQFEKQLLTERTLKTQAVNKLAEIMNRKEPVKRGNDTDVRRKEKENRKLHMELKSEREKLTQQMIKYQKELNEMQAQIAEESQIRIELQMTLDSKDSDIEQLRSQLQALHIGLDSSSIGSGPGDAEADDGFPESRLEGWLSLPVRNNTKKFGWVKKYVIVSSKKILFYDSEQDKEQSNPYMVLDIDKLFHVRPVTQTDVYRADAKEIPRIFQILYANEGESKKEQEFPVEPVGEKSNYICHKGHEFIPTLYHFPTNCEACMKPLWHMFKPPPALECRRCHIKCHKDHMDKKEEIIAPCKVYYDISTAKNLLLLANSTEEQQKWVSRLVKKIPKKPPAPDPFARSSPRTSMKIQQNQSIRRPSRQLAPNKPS

Regarding `Cc1cccc(-c2n[nH]cc2-c2ccc3ncccc3n2)n1`, the inhibition (usually the relative decrease from the control value, in per cent) in [1] was determined as 46.9%; in assay [2], 2.2%; in assay [3], 30.5%; in [4], 1.36%; in assay [5], 0.89%; in [6], 0.94%. In addition, the inhibition in [7] was 0.72%; in assay [8] it was 0.91%; in assay [9], 1.8%; in [10], 0.48%; in assay [11] it was -0.22%; in assay [12], 0.72%. The inhibition in assay [13] was -0.18%; in assay [14], -0.36%; in [15] it was 0.1%; in assay [16] it was 1.16%; in [17] it was 1.24%; in [18], 0.29%. The inhibition in assay [19] is 1.84%; in assay [20], 0.98%.
With `COc1ccccc1Nc1ncc(-c2ccccc2)o1`, the inhibition in [1] stood at 2.18%; in assay [2] it was 4.57%; in [3], 4.66%; in assay [4] it was 3.64%; in assay [5] it was 1.96%; in assay [6], 3.07%. The inhibition in assay [7] turned out to be 2.81%; in assay [8], 2.55%; in assay [9], 3.03%; in assay [10], 2.99%; in assay [11] it was 3.7%; in assay [12], 4.07%. Further, the inhibition in assay [13] is 3.77%; in [14], 0.8%; in [15], 23.5%; in assay [16], -0.3%; in [17] it was 0.19%; in assay [18] it was 3.05%. Besides, the inhibition in assay [19] came to 4.52%; in assay [20], 0.08%.
As for `NS(=O)(=O)c1ccc(N/N=C2\C(=O)Nc3ccc(C(=O)NCCc4c[nH]cn4)cc32)cc1`, the inhibition in assay [1] turned out to be 32.9%; in assay [2], 7.41%; in assay [3], 38.6%; in assay [4], 23.6%; in assay [5] it was 70.1%; in assay [6], 9.57%. Also, the inhibition in assay [7] is 50.8%; in assay [8], 2.93%; in [9], 12.2%; in [10], 1.37%; in [11] it was 7.56%; in assay [12] it was 3%. The inhibition in assay [13] stood at 12.4%; in assay [14], 3.37%; in assay [15], 12%; in [16], 2.21%; in [17] it was 11.9%; in assay [18] it was 5.36%. Besides, the inhibition in [19] stood at 23.5%; in assay [20], 4.08%.
